Test results from PubChem BioAssay (EPA / NIEHS).
The source made the active and inactive calls. Rule for the calls: active = hit-call score of the fitted dose curve at least 0.9, where 1 is the maximum; inactive = score below 0.9.

Experiment: Tanguay_ZF_120hpf_TCHR: Oregon State University Tanguay Lab 120 Hour Post-fertilization zebrafish Assay for Touch Responsive (AID 2284403)
Method: Tanguay_ZF_120hpf is a whole embryo, multiplexed endpoint assay using zebrafish larvae exposed for 120 hours post fertilization on a 96-well plate.Tanguay_ZF_120hpf_TCHR is one of one assay component(s) measured or calculated from the Tanguay_ZF_120hpf assay. It is designed to make measurements of zebrafish development as detected with brightfield microscopy of developing zebrafish embryos.Data from the assay component Tanguay_ZF_120hpf_TCHR was analyzed into 1 assay endpoints. This assay endpoint, Tanguay_ZF_120hpf_TCHR, was analyzed in the positive analysis fitting direction relative to DMSO as the negative control and baseline of activity. Using a type of morphology reporter, gain-of-signal activity can be used to understand changes in developmentals as they relate to the whole embryo. To generalize the intended target to other relatable targets, this assay endpoint is annotated to the zebrafish development intended target family, where the subfamily is embryonic functional response.
Zebrafish husbandry: Tropical 5D wild-type adult zebrafish were housed in at an approximate density of 1000 per 100 gallon tank at the Sinnhuber Aquatic Research Laboratory, Oregon State University, Corvallis, OR. Each tank was kept at standard laboratory conditions of 28C on a 14-h light/10-h dark photoperiod in fish water consisting of reverse osmosis water supplemented with a commercially available salt (Instant Ocean). Spawning funnels were placed into the tanks the night prior, and embryos were collected and staged. To increase bioavailability, the chorion was enzymatically removed using pronase (63.6mg/ml, >/= 3.5U/mg, Sigma-Aldrich: P5147) at 4 hours post fertilization (hpf) using a custom automated dechorionator.Chemical exposures: Six hpf dechorionated embryos were placed 1 embryo per well in a 96-well plate prefilled with 90 ul of EM using automated embryo placement systems (AEPS). Ten microliters of each row of dilution plate 2 was added to 2 exposure plates. The final DMSO concentration used was 0.64% (vol/vol). Thirty-two embryos were also exposed to 5uM trimethyltin chloride (positive control). Plates were sealed to prevent evaporation and foil covered to reduce light exposure and kept in a 28C incubator. Embryos were statically exposed until 120 hpf. At 24 hpf, embryos were assessed for photomotor response using a custom photomotor response analysis tool (PRAT) and for developmental toxicity endpoints (MO24: mortality at 24 hpf, DP: developmental progression, SM: spontaneous movement, and NC: notochord distortion). At 120 hpf, locomotor activity was measured using Viewpoint Zebralab and assessed for 13 endpoints. Zebrafish acquisition and analysis program (ZAAP), a custom program designed to inventory, acquire, and manage zebrafish data, was used to collect developmental endpoints as either present or absent (i.e., binary responses were recorded). If mortality occurred for an embryo (at either 24 or 120 hpf), the non-mortality endpoints were not measured.

Compound | outcome | AC50
FC(F)(F)C(F)(F)C(F)(F)CI | inactive | –
FC(F)(F)C(F)(F)C(F)(F)C(F)(F)C(F)(F)C(F)(F)C(F)(F)C(F)(F)F | inactive | –
Cc1ccc(S(=O)(=O)OCC(F)(F)C(F)(F)C(F)(F)C(F)(F)C(F)(F)C(F)F)cc1 | inactive | –
C=C(C)C(=O)OCCC(F)(F)C(F)(F)C(F)(F)C(F)(F)C(F)(C(F)(F)F)C(F)(F)F | inactive | –
O=C(O)C(F)(F)C(F)(F)C(F)(F)C(F)(F)F | inactive | –
O=S(=O)(O)C(F)(F)C(F)(F)C(F)(F)C(F)(F)C(F)(F)C(F)(F)C(F)(F)F | – | 43.2 µM (active)
COC(=O)CCC(F)(F)C(F)(F)C(F)(F)C(F)(F)F | inactive | –
OCC(F)(F)C(F)(F)C(F)(F)F | inactive | –
FC1CC(F)(F)C(F)(F)C1(F)F (stereo not given) | inactive | –
O=C(CC(=O)C(F)(F)C(F)(F)F)C(F)(F)F | inactive | –
O=C(O)C(F)(F)C(F)(F)F | inactive | –
FC(F)(F)C(F)(F)C(F)(F)C(F)(F)C(F)(F)C(F)(F)C(F)(F)Br | inactive | –
FC(F)(F)C(F)(F)C(F)(F)C(F)(F)C(F)(F)CCI | inactive | –
FC(F)(F)C(F)(F)C(F)(F)C(F)(F)CCI | inactive | –
FC(F)(F)C(F)(F)C(F)(F)N(C(F)(F)C(F)(F)C(F)(F)F)C(F)(F)C(F)(F)C(F)(F)F | inactive | –
O=C(O)C=C(C(F)(F)F)C(F)(F)F | inactive | –
FC(F)(F)C(F)(F)C(F)(F)C(F)(F)C(F)(F)C(F)(F)C(F)(F)I | inactive | –
N=C(N)C(F)(F)C(F)(F)C(F)(F)C(F)(F)C(F)(F)C(F)(F)C(F)(F)F | inactive | –
C=C(C)C(=O)OCC(F)(F)C(F)(F)C(F)(F)C(F)(F)C(F)(F)C(F)(F)C(F)(F)F | inactive | –
O=C(O)C(F)(OC(F)(F)C(F)(OC(F)(F)C(F)(OC(F)(F)C(F)(F)C(F)(F)F)C(F)(F)F)C(F)(F)F)C(F)(F)F (stereo not given) | inactive | –

Compound | outcome | AC50
O=C(O)C(F)(F)C(F)(F)C(F)(F)C(F)(F)C(F)(F)C(F)(F)C(F)(F)C(F)(F)C(F)(F)C(F)F | inactive | –
O=S(=O)(OCC(F)F)C(F)(F)F | inactive | –
O=S(=O)(OCCOC(F)(F)F)C(F)(F)F | inactive | –
OCCCC(F)(F)C(F)(F)C(F)(F)F | inactive | –
OCC(F)(F)C(F)(F)C(F)(F)C(F)(F)C(F)(F)C(F)(F)F | inactive | –
CCO[Si](CCC(F)(F)C(F)(F)C(F)(F)C(F)(F)C(F)(F)C(F)(F)F)(OCC)OCC | inactive | –
O=C(O)C(F)(F)C(F)(F)C(F)(F)F | inactive | –
O=C(O)C(F)(F)C(F)(F)C(F)(F)C(F)(F)C(F)(F)C(F)(F)C(F)(F)C(F)(F)C(F)(F)C(F)(F)C(F)(F)C(F)(F)C(F)(F)F | inactive | –
C=C(C)C(=O)OCC(F)(F)C(F)(F)C(F)(F)F | inactive | –
OCC(F)(F)C(F)(F)C(F)(F)C(F)F | inactive | –
O=C(O)C(F)(F)C(F)(F)C(F)F | inactive | –
C=CC(F)(F)C(F)(F)C(F)(F)C(F)(F)C(F)(F)C(F)(F)C(F)(F)C(F)(F)F | inactive | –
FC(F)(F)C(F)(F)CNCC(F)(F)C(F)(F)F | inactive | –
C=CC(=O)OCC(F)(F)C(F)(F)C(F)(F)C(F)(F)COC(=O)C=C | inactive | –
O=C(O)C(F)(OC(F)(F)C(F)(OC(F)(F)C(F)(F)C(F)(F)F)C(F)(F)F)C(F)(F)F (stereo not given) | inactive | –
O=C(O)C(F)(F)C(F)(F)OC(F)(F)F | inactive | –
CCCCCCCCC(F)(F)C(F)(F)C(F)(F)C(F)(F)C(F)(F)C(F)(F)F | inactive | –
OCCCC(F)(F)C(F)(F)C(F)(F)C(F)(F)C(F)(F)C(F)(F)C(F)(F)F | inactive | –
FC(F)(F)C(F)(F)C(F)(F)C(F)(F)C(F)(F)C(F)(F)CC1CO1 (stereo not given) | inactive | –
O=C(O)C(F)(F)C(F)(F)C(F)(F)C(F)(F)C(F)(F)C(F)(F)C(F)(F)C(F)(F)Cl | – | 37.2 µM (active)
